# TDP1 cell CPT = DT40-hTDP1 cell growth loss with CPT; chicken DT40 Tdp1-/-;hTDP1 cells + 20 nM CPT, ATP luminescence, 48 h; hit rate 12% among 420,000; Potency, µM (top dose mostly 46.2 µM), hits mostly inhibitors; further: nearly all actives have a fitted effect of over 55% in size
#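 Cell growth measured by CellTiter-Glo luminescence after a minimum 48 h, 37 C compound exposure with 20 nM CPT in Tdp1-knockout DT40 cells stably expressing hTDP1, seeded 400/well; qHTS titration format.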
# HT1080 IDH1KD tx = HT-1080 IDH1 knockdown cell toxicity (counter line) | hit rate 2% among 360,000 | AID 686971 | Potency, µM (titrated, usually from 46.1 µM), hits mostly cytotoxic | HT-1080 IDH1 knockdown viability, ATP luminescence, 48 h
#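 After a 2 h attachment period, IDH1KD HT-1080 cells took pin-transferred compound for 48 h at 37 °C; ATP-based luminescence after 10 min room-temperature reagent incubation reported viability.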
# HT1080NT lethal = kills 2HG-producing HT-1080-NT fibrosarcoma cells; Potency, µM (titrated, usually from 46.1 µM), actives largely listed as cytotoxic; HT-1080-NT fibrosarcoma viability, CellTiter-Glo ATP luminescence, 48 h; hit rate 1.6% among 360,000; AID 686970;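 further: NT is the 2HG producing partner of a matched IDH1 knockdown line; nearly all actives have a fitted effect of over 55% in size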
#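 HT-1080-NT fibrosarcoma cells (2HG-overproducing), 750 cells/well in RPMI with 5% FBS, dosed after 2 h and incubated 48 h at 37C. CellTiter-Glo luminescence normalized to DMSO and no-cell wells; concentration-response curves fitted and classed.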
# ELG1 repair inh = inhibitors of ELG1-dependent DNA repair in HEK293T cells; HEK293T ELG1-luciferase reporter, luminescence, 16 h; DNA damage induced by 5-fluorouridine; Potency, µM (top dose mostly 46.1 µM), hits mostly inhibitors; hit rate 2.3% among 330,000; further: nearly all actives have a fitted effect of over 55% in size
#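 In this reporter screen, reduction of luminescence relative to DMSO vehicle indicated activity. Compounds and 5-fluorouridine were added together to 2,000 cells per well, incubated for 16 hr at 37 °C, then developed with ONE-Glo.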
# IL1B secr inh = blocks inflammasome-driven IL-1 beta release; THP-1 LPS/ATP IL-1B secretion, AlphaLISA, 16 h; hits give low values; activity change, % at 57.5 µM; hit rate 4.7% among 360,000; in the data active means activity change below about -50%; inconclusive means mostly about -30% to -49%
#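 Secreted IL-1B measured by AlphaLISA bead assay after 16 h compound exposure of THP-1 cells; compounds (final up to 57.5 uM) added 1 h before LPS (250 ng/mL) and ATP (1.25 mM) stimulation; lower signal means less secretion.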
# DT40 TDP1 no CPT = qHTS for Inhibitors of human tyrosyl-DNA phosphodiesterase 1 (TDP1): qHTS in cells in absence of CPT. hit rate 15% among 420,000. Potency, µM (top dose mostly 46.2 µM), usual class: inhibitors. DT40 Tdp1-/- hTDP1 cells, no CPT, ATP luminescence, 48 h. AID 686978, 2013; further: nearly all actives have a fitted effect of over 55% in size
#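 Growth kinetics read by CellTiter-Glo luminescence after ≥48 hr at 37 °C. Cells: DT40 Tdp1-/- stably carrying human TDP1, 400 per well, compound exposure in the absence of CPT (DMSO vehicle).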
# A number is an active result; – = inactive; ? = inconclusive; · = no result shown; [ ] = another dose, or the depositor's remark. In the library only some 19% were active in any assay of this set; here they are far more common. Unless noted, the call rests on the fitted dose curve; in most records, active means well fitted curve in the direction sought with a large enough effect; inconclusive means small, poorly fitted or top-dose-only effect, or another doubt; inactive means no such curve, though single readings can be large; an effect the other way counts as inactive or inconclusive.
SMILES,TDP1 cell CPT,HT1080 IDH1KD tx,HT1080NT lethal,ELG1 repair inh,IL1B secr inh,DT40 TDP1 no CPT
Cc1nc(SCC(=O)NNC(=O)c2cccs2)[nH]c(=O)c1C,–,–,–,?,–,–
Cc1ccc2c(c1)COc1c3ccc(C(=O)N[C@@H](CO)C(C)C)cc3nn1-2,23µM,–,–,?,–,18µM
CN(C(=O)C1CCN(S(=O)(=O)c2ccccc2)CC1)c1c(N)n(Cc2ccccc2)c(=O)[nH]c1=O,–,–,–,–,–,–
CCC(C)N(C(=O)CSc1nnc(NC(C)C)s1)C1CCS(=O)(=O)C1 (configuration not stated),–,–,–,–,–,–
Cc1ccc(-n2ncc(C(=O)NCCc3c[nH]c4ccccc34)c2C2CCN(C(=O)OC(C)(C)C)CC2)cc1C,16.4µM,·,·,·,·,?
CCOC(=O)C1(Cc2cccc(Cl)c2)CCCN(C(=O)C(C)(C)C)C1 (configuration not stated),?,–,–,–,–,?
CCC(C)N=C1Sc2nc3ccc(C)cc3cc2CN1CCOC (configuration not stated),?,–,–,?,-83,?
COCc1cccc(-c2csc(C(C)(O)c3ccc(OC)cc3)n2)c1 (configuration not stated),?,–,–,·,–,?
CC1(C)OC2C[C@](O)(C(N)=O)C[C@H](O)[C@H]2O1 (some centres not stated),–,·,·,·,·,–
CC(C)C(c1nnnn1Cc1ccccc1)N(CCCO)Cc1cc2cc3c(cc2[nH]c1=O)OCO3 (configuration not stated),?,–,–,–,-59.7,16.4µM
Cc1c(NS(=O)(=O)c2cc(C(=O)NC(C)c3ccccc3)ccc2Cl)c(=O)n(-c2ccccc2)n1C (configuration not stated),?,–,–,–,–,–
COc1ccc(/C=N\NC(=O)C2COc3ccccc3O2)cc1O (configuration not stated),14.6µM,11.6µM,14.6µM,?,–,?
CCCN(CCC)c1nc(N)nc(C#N)n1,?,·,·,·,·,18µM
CCN(C(=O)c1cc2c(s1)-c1ccccc1OC2)c1cc(Cl)ccc1OC,20.6µM,·,·,·,·,10.3µM
Cc1cc(C)c2sc(N(CCCN(C)C)C(=O)c3ccc(S(=O)(=O)N4CCCc5ccccc54)cc3)nc2c1,10µM,?,18µM,–,-67,9.2µM
Cc1ccc2nc(N(CCCN(C)C)C(=O)c3ccc(S(=O)(=O)N(C)C)cc3)sc2c1,–,–,–,–,–,–
O=C1NC[C@@H](CCCCN2CCN(CCC3CCCCC3)C(=O)C2=O)N(CCC2CCCCC2)C1=O,–,–,–,·,–,–
CC(C)Nc1ncnc2c1cnn2-c1ccc(Cl)cc1,?,–,–,?,-58.5,?
Cc1nc(SCc2ccc(Cl)cc2)ncc1C(=O)O,–,–,–,?,–,–
Cc1ccc(S(C)(=O)=NS(=O)(=O)c2cccc3nsnc23)cc1 (configuration not stated),–,–,–,–,-53,–
Cc1ccc(Sc2ncccc2COC(=O)NC(C)C)cc1,–,–,–,?,–,?
O=C1N(c2ccccc2)C[C@@H]2C[C@@H](c3cc4ccccc4o3)N3CCC[C@@]123,–,0.58µM,?,–,-103,23µM
CCOc1ccc(C(=O)NC(C(=O)NCC2CCCO2)C(C)C)cc1 (configuration not stated),–,–,–,23.1µM,–,–
Cc1ccc(C(=O)Nc2nc(-c3ccco3)c(-c3ccco3)s2)o1,8.2µM,–,–,–,-57.1,20.6µM
Nc1c(C(=O)NCc2ccccc2)nnn1Cc1cccc(Br)c1,4.6µM,·,·,·,·,5.8µM
SMILES,TDP1 cell CPT,HT1080 IDH1KD tx,HT1080NT lethal,ELG1 repair inh,IL1B secr inh,DT40 TDP1 no CPT
COc1ccc(/C=C(\C#N)C(=O)NCC2CCCO2)cc1OC (configuration not stated),–,–,–,–,–,–
CCOc1ccccc1NC(=O)Cn1c(=O)n(CCCC(=O)NCCOC)c(=O)c2cc(OC)c(OC)cc21,–,·,·,·,·,–
CC(=O)Nc1ccc(NS(=O)(=O)c2ccc3c(c2)n(C)c(=O)n3C)cc1,–,–,–,–,–,–
Clc1nc(CN2CCCCC2)nc2sc3c(c12)CCC3,?,–,–,–,·,18µM
Cc1ccc2c(CN3CCN(C(=O)c4ccc(F)cc4)CC3)cc(=O)oc2c1,18µM,·,·,·,·,–
O=C(Nc1cc(Cl)ccc1Cl)c1ccc(-c2ccccc2)cc1,–,–,–,–,–,–
CCCN(CCC)CCCNC(=O)c1cc2c(=O)n(CC)c3ccccc3c2s1,?,–,–,?,-63,?
COCCN=C1Sc2nc3c(C)cccc3cc2CN1Cc1ccco1,?,–,–,–,–,?
COc1cccc(C(=O)/C=C/c2ccc(OCC#N)c(OC)c2)c1,21µM,?,?,?,-102,13µM
COc1ccccc1CNC(=O)C1(C)CCN1Cc1ccc2ccccc2c1 (configuration not stated),–,?,?,·,–,–
O=C(c1cccc(Cl)c1)N1CCN(c2ncnc3c2cnn3-c2ccccc2)CC1,–,–,–,11.6µM,–,–
Cc1ccc2nc(NC(=O)c3ccccc3F)sc2c1,–,–,–,?,–,?
Cc1cc(C(=O)NNc2ccccc2F)no1,–,2.6µM,5.2µM,6.5µM,–,–
CCOc1ccc(-c2cc(C(=O)NCCc3ccccc3)c3c(-c4ccc(C)cc4)[nH]nc3n2)cc1,12µM,·,·,·,·,15µM
CNC(=O)CN(C1CCCCC1)S(=O)(=O)c1ccc(F)cc1,–,–,–,–,–,–
COC(=O)CC(NC(=O)Nc1ccccc1F)c1ccc2c(c1)OCO2 (configuration not stated),–,–,–,–,–,–
CC(C1CC1)N(Cc1ccccc1)C(=S)Nc1ccccc1 (configuration not stated),14.6µM,–,–,–,–,23.1µM
CCCNC(=O)C1CCC(Cn2c(=O)c3sccc3n(CC(=O)N3CCCC(C)C3)c2=O)CC1 (configuration not stated),–,·,·,·,·,–
O=C(Nc1ccc(N2CCCCC2)cc1)c1ccc(F)cc1,–,–,–,?,?,?
COc1ccc(C)cc1NC(=O)C1CCN(S(C)(=O)=O)CC1,–,–,–,–,–,–

# From PubChem BioAssay
